Results taken from the supplement of paper PMC4166925.
± gives the standard deviation of the averaged measurements. The full ranking holds about 33,000 sequences; the median of “E-score (dimensionless, -0.5 to 0.5)” is about -0.049, and the highest 2% start at about 0.37. The list comes from a sample in which the highest values are over-represented; it also holds similar and randomly drawn sequences.

System: T1, PmTbr T-box DNA-binding domain (GST fusion)
T1 sequence: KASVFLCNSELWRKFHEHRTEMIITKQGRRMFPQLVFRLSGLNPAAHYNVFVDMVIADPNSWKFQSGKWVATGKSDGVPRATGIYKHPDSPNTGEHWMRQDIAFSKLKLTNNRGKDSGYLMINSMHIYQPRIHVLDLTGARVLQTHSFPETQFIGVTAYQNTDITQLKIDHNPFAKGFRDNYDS
Test: PBM E-score of 8-mer (E-score (dimensionless, -0.5 to 0.5)); Tbr is Tbrain of the sea star Patiria miniata (Pm) or the sea urchin Strongylocentrotus purpuratus (Sp); higher = stronger binding preference
Details: the construct has about 5 more residues each side
Description: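 Universal protein-binding microarray (Agilent AMADID 016060, 60-bp probes with a 35-bp variable region) incubated with 200 nM GST-fused Patiria miniata Tbr T-box DNA-binding domain (residues 272-466) in PBS pH 7.5. Scored for every ungapped 8-mer (given with its reverse complement) by the Universal PBM Analysis Suite as E-score (modified Wilcoxon-Mann-Whitney enrichment, range -0.5 to 0.5; >0.45 counts as bound) and Z-score of median probe intensity. Two replicate arrays (datasets 1 and 2).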

Row | Sequence | PBM E-score of 8-mer
1 | GTGTGAGA | 0.4583 ± 0.0027
2 | CCACCCGC | 0.0903 ± 0.013
3 | GCACAACA | 0.17 ± 0.013
4 | ACACTCCT | 0.228 ± 0.019
5 | ATAGAACC | -0.0785 ± 0.034
6 | CGGTGTTC | -0.0289 ± 0.062
7 | CTCCGTCC | -0.281 ± 0.02
8 | AACCTAAC | 0.0221 ± 0.052
9 | CCCTTAAG | -0.00471 ± 0.02
10 | CGTGCAAA | 0.11 ± 0.0028
11 | ATCGTCAA | 0.0469 ± 0.0067
12 | ATGACCAT | -0.23 ± 0.0083
13 | AGAAGGGA | -0.301 ± 0.082
14 | CTGGCTTA | -0.275 ± 0.025
15 | CTGTTAAA | 0.23 ± 0.015
16 | GGTGTCGA | 0.461 ± 0.0086
17 | AGGTCACA | 0.27 ± 0.017
18 | ACGGAAAT | -0.189 ± 0.071
19 | CAAAGGTG | 0.436 ± 0.018
20 | ATAGCTCC | -0.134 ± 0.022
21 | CTGACAAA | 0.12 ± 0.038
22 | AGATGTCC | -0.322 ± 0.016
23 | TGACACCA | 0.427 ± 0.02
24 | TGGCACCA | 0.377 ± 0.0055
25 | CCTAACAA | 0.184 ± 0.055

Row | Sequence | PBM E-score of 8-mer
26 | TAGTGAGA | 0.278 ± 0.022
27 | ACTTTTAC | -0.0251 ± 0.02
28 | GTCGACGA | 0.155 ± 0.015
29 | ACCAAGTA | 0.0125 ± 0.031
30 | CGATCCAG | -0.0702 ± 0.018
31 | AAATGGGC | 0.0759 ± 0.0097
32 | GGAGGAGA | -0.011 ± 0.0051
33 | ATTGTCAC | 0.427 ± 0.016
34 | GATGCACC | -0.0938 ± 0.034
35 | ACACATCG | 0.382 ± 0.017
36 | GCGCGACA | 0.36 ± 0.023
37 | AGTGTTAG | 0.407 ± 0.014
38 | GTGTGATA | 0.46 ± 0.006
39 | AGCAACCT | -0.0154 ± 0.04
40 | TACCTCCA | -0.00358 ± 0.099
41 | AGGTGTTG | 0.4891 ± 0.0019
42 | CACCTAAG | 0.381 ± 0.021
43 | CCGCAGGC | 0.000335 ± 0.0022
44 | AGGTGGTC | -0.0579 ± 0.012
45 | GAGGTGGA | 0.0566 ± 0.0027
46 | CAGAGGCA | -0.215 ± 0.071
47 | AAAGGTCA | -0.303 ± 0.043
48 | GTGTTAAA | 0.429 ± 0.021
49 | CATGCAGC | -0.0211 ± 0.03
50 | CTTTCACA | 0.444 ± 0.0053

Row | Sequence | PBM E-score of 8-mer
51 | AGGAGATG | -0.0689 ± 0.011
52 | GCCTGTGA | 0.107 ± 0.014
53 | CCGACACC | 0.448 ± 0.018
54 | AAATGTGG | 0.0797 ± 0.052
55 | CAGAACCA | -0.232 ± 0.018
56 | CGGCGAAA | -0.1403 ± 0.00085
57 | TCAATGCA | -0.268 ± 0.037
58 | AATTAAGG | -0.152 ± 0.064
59 | CGTGTTTC | 0.126 ± 0.034
60 | AGATAGAT | -0.217 ± 0.015
61 | GGCGACCC | -0.0415 ± 0.017
62 | GCGCTAAC | 0.4144 ± 0.0034
63 | CTGGTGCC | 0.128 ± 0.018
64 | GTGTCAGA | 0.3931 ± 0.00061
65 | AATAGGTC | -0.258 ± 0.012
66 | ATCGAACA | -0.0797 ± 0.051
67 | ACTGTTAA | 0.21 ± 0.045
68 | GCGAGAAA | 0.356 ± 0.034
69 | AGAGGTCA | -0.0997 ± 0.006
70 | ACACATCT | 0.325 ± 0.019
71 | ACTGAACG | -0.315 ± 0.091
72 | CTGTGATA | 0.2528 ± 0.0022
73 | GCCAGTCA | 0.0625 ± 0.0016
74 | CGCACACC | 0.325 ± 0.022
75 | AGGTGCTG | 0.414 ± 0.019

Row | Sequence | PBM E-score of 8-mer
76 | CCTTCACA | 0.395 ± 0.014
77 | CACACCGA | 0.193 ± 0.0051
78 | AATCGCTG | -0.0604 ± 0.024
79 | ACCAACGA | 0.0332 ± 0.14
80 | TGATCACA | 0.20944 ± 9.2e-05
81 | AGGTTAAG | -0.186 ± 0.083
82 | CGAGGTAC | -0.1003 ± 0.00044
83 | ACCCTCAA | 0.0906 ± 0.052
84 | GGTGTGAC | 0.4864 ± 0.0033
85 | GATGGCCC | -0.138 ± 0.0089
86 | AAAGGTGC | 0.422 ± 0.015
87 | GGTTAACA | 0.255 ± 0.026
88 | TACTGACA | 0.1838 ± 0.00074
89 | GCTCCACA | -0.0189 ± 0.02
90 | ATTCACCA | 0.0566 ± 0.052
91 | CGTCTTCA | -0.00878 ± 0.0017
92 | GGCGATAA | 0.276 ± 0.048
93 | GCTCCTGA | -0.206 ± 0.08
94 | CAGCATAC | -0.00656 ± 0.045
95 | AGTAGAGC | 0.00365 ± 0.047
96 | ATTATGCG | -0.162 ± 0.031
97 | GGGTGGTA | 0.121 ± 0.07
98 | CAGGAGAC | -0.136 ± 0.017
99 | CACACACA | 0.303 ± 0.0096
100 | AAGTGTGG | 0.3837 ± 0.00044

Row | Sequence | PBM E-score of 8-mer
101 | TCCCCAGA | -0.207 ± 0.12
102 | CATTACCA | -0.0668 ± 0.0072
103 | GCGTGAAA | 0.4552 ± 0.0024
104 | AGCTGTGC | 0.182 ± 0.0098
105 | TGCGTTAA | 0.109 ± 0.017
106 | ATGCCAAC | 0.0888 ± 0.00082
107 | CACAGCTG | 0.296 ± 0.0054
108 | ACGGCCAT | -0.105 ± 0.12
109 | AACACCAG | 0.335 ± 0.022
110 | GCTACGAC | 0.00882 ± 0.05
111 | CTCTCTGA | -0.253 ± 0.021
112 | CCCACCTA | 0.184 ± 0.016
113 | GCTACAGC | -0.2 ± 0.12
114 | AACCTCGC | 0.196 ± 0.035
115 | CCCACACC | 0.43 ± 0.019
116 | ACGTGTCA | 0.4563 ± 0.0033
117 | CCCGACAA | 0.208 ± 0.044
118 | TCACCTCA | 0.437 ± 0.00059
119 | ACGCCTGC | 0.24 ± 0.0036
120 | CTCAAGAA | -0.0351 ± 0.062
121 | GGACCTAA | -0.0476 ± 0.0062
122 | GGCGTCAA | 0.4094 ± 0.001
123 | ATAACACA | 0.3597 ± 0.0034
124 | GTGAGAGA | 0.319 ± 0.015
125 | AAGCGAAA | -0.083 ± 0.07

Row | Sequence | PBM E-score of 8-mer
126 | ACGAATTG | 0.0628 ± 0.039
127 | CATCGCAG | 0.0526 ± 0.063
128 | CTTTGTGA | 0.028 ± 0.0037
129 | AAGTGTTG | 0.437 ± 0.006
130 | TCACCCCA | 0.277 ± 0.028
131 | CTAGTCCC | -0.132 ± 0.064
132 | AGTAGGTA | -0.0493 ± 0.079
133 | AGTTGACG | 0.153 ± 0.053
134 | GTTTTTAA | -0.131 ± 0.14
135 | AGTGACAA | 0.4196 ± 0.0018
136 | ATGGTGAC | 0.262 ± 0.049
137 | AACCTCCG | 0.0421 ± 0.042
138 | ACACCCCC | 0.379 ± 0.017
139 | ATGTCATC | -0.0845 ± 0.035
140 | ATGTCACG | 0.262 ± 0.012
141 | ATCACCCG | 0.194 ± 0.02
142 | ATTTCGAG | 0.09258 ± 0.00026
143 | GCAAAGGA | -0.229 ± 0.021
144 | ACACCTTA | 0.4762 ± 0.00075
145 | ACTCCACC | -0.0966 ± 0.022
146 | CACCTTGG | 0.45511 ± 0.00014
147 | GCACCTGC | 0.395 ± 0.018
148 | CCCACGCC | 0.08239 ± 0.00072
149 | ACTCTTCT | -0.264 ± 0.02
150 | CCCTAATA | -0.219 ± 0.027

Row | Sequence | PBM E-score of 8-mer
151 | ATTAGAAC | -0.161 ± 0.0031
152 | GACACCAA | 0.345 ± 0.0047
153 | ATAGTAAG | -0.216 ± 0.029
154 | ACTGTCAA | 0.162 ± 0.028
155 | CCTCACCA | 0.141 ± 0.045
156 | GTCCAGGA | -0.195 ± 0.049
157 | GTTTCGCA | 0.3685 ± 0.0028
158 | CCTTGGGC | -0.035 ± 0.01
159 | CTCACATC | 0.3693 ± 0.0021
160 | AGGTGGGA | 0.418 ± 0.01
161 | CACCAATA | 0.224 ± 0.056
162 | AATGTTAT | -0.00229 ± 0.038
163 | GGAGGCTA | -0.209 ± 0.016
164 | CCGACACG | 0.261 ± 0.013
165 | CTTTATGA | -0.00777 ± 0.018
166 | ATTTCACC | 0.167 ± 0.058
167 | AGTGTCAC | 0.449 ± 0.0029
168 | AAATGGCC | -0.316 ± 0.0079
169 | ACTGTTGA | 0.123 ± 0.062
170 | GGCGTGCA | -0.00275 ± 0.035
171 | AGTTGTGA | 0.387 ± 0.017
172 | ATGTGACC | 0.112 ± 0.052
173 | ACAAGACC | 0.0576 ± 0.017
174 | CGTGCTCC | -0.172 ± 0.017
